Our source for the INHIBITION values is ChEMBL document CHEMBL4513216, “Probing the Open Global Health Chemical Diversity Library for Multistage-Active Starting Points for Next-Generation Antimalarials” (ACS Infect Dis, 2020).

The structures appear in SMILES notation. Hit rate of the full screen: of about 69,000 compounds, about 8,600 (12%) showed an effect of 50% or more. This is one part of a sample in which strong results are shown more often than they occur.

The assay has as its system Plasmodium berghei. Nature of the assay: Screen against P. berghei liver stage (PbLuc), transformed with Luciferase, at 10uM. It is filed as functional, HepG2. Particulars: tested at 10 uM.
As for `CCNC(=O)CNC(=O)Nc1c(F)cc(F)cc1-c1ccccc1`, the INHIBITION stood at 7.77%.

Turning to `NC(=O)CCN(C(=O)c1cccc2c1OCO2)c1ccccc1`, the INHIBITION came out at 51.5%.

Turning to `O=C(c1ccoc1)N1CC[C@@H]2O[C@@H](COCC3CCOCC3)CC[C@@H]21`, the INHIBITION is 38.1%.

In the case of `Cc1oc(-c2ccccc2)nc1CN1CCC(c2ccnn2C)CC1`, the INHIBITION was determined as 69.7%.

With `CC(=O)N1CC(c2n[nH]c3ncccc23)C1`, the INHIBITION was 27.6%.

On to `CS(=O)(=O)NCCC(=O)NCc1cccnc1-n1cnc2ccccc21`, for which the INHIBITION was determined as 41.2%.

On to `Cc1ccnn1CCC(=O)N1CCCC2(C1)NC(=O)c1ccccc1O2` (stereo unspecified), for which the INHIBITION stood at -2.2%.

In the case of `O=C(NCC1CCOC1)c1ccc(-c2ccccc2)[nH]c1=O` (stereo unspecified), the INHIBITION is recorded as -26.6%.

Regarding `O=C(c1cc[nH]n1)N(Cc1cccc(O)c1)CC1CC1`, the INHIBITION is listed as 5.64%.

`Nc1nonc1C(=O)N1Cc2ccccc2OC2(CCOCC2)C1`: the INHIBITION is listed as 8.72%.

With `Cc1nsc(N2CCCN(C(=O)CCc3ccsc3)CC2)n1`, the INHIBITION is 15.7%.

Turning to `CCOC(=O)C1(O)CCN(C(=O)Nc2cccc(F)c2)CC1`, the INHIBITION is reported as -16.9%.

Take `Cc1noc(NC(=O)c2ccccc2)n1`: the INHIBITION is on record as -10.6%.

Turning to `CCc1nsc(N2CCN(CC(=O)NCc3cccnc3)CC2)n1`, the INHIBITION was found to be 78.1%.

Take `CCc1nnsc1C(=O)N1CCCC(COc2ccc(F)cc2)C1` (stereo unspecified): the INHIBITION is 26.4%.

On to `CSc1ncc(C(=O)N2C[C@@H]3CC[C@H]2CN(c2ncccn2)C3)cn1`, for which the INHIBITION came to 14%.

With `O=C(NCC(O)COc1ccc(C(F)(F)F)cc1)Nc1nncs1` (stereo unspecified), the INHIBITION worked out at 14.8%.

Take `CNC(=O)[C@H]1C[C@@H]2CN(C(=O)c3ccoc3)C[C@@H]2N1S(C)(=O)=O`: the INHIBITION was -15.2%.

For `Cc1ncsc1CN1C[C@@H]2CCCO[C@@H]2[C@H](N(C)C(C)C)C1`, the INHIBITION is reported as 50.7%.

Take `N#CC1(NC(=O)c2cc(Cl)ccc2OC(F)F)CCOCC1`: the INHIBITION is given as 45.4%.

For `CS(=O)(=O)CCN1C[C@H](NC(=O)c2cnc(O)cn2)[C@@H](C2CC2)C1`, the INHIBITION is given as -3.43%.

As for `O=C(N[C@H]1CN(Cc2ccsc2)[C@@H]2CCCO[C@H]12)C1CC1`, the INHIBITION is listed as 48.2%.

`CC(=O)c1ccc(S(=O)(=O)N2CCOC(Cn3ccnc3)C2)cc1` (stereo unspecified): the INHIBITION was found to be 30.4%.

As for `Cc1noc(C)c1-c1nc(N(C)CCN(C)C)ncc1-c1cnccn1`, the INHIBITION amounted to 2.71%.

As for `COc1cc(CNC(=O)c2cc(Cl)ccc2F)ccn1`, the INHIBITION came to 11.4%.

As for `CN1CCN(CC2CC2)C(=O)c2cnc(N3CCCC3)nc21`, the INHIBITION was 11%.

For the compound `Cc1nnc(N2CCCC2)c(C(N)=O)c1C`, the INHIBITION came to 6.24%.

With `COC(=O)Cn1c(C)cc(=O)c2cc(F)ccc21`, the INHIBITION was 71.3%.

As to `Cn1cc(N2C(=O)CC[C@@H]3[C@H]2CCN3CC2CCOCC2)cn1`, the INHIBITION is 8.52%.

Consider `CCn1cc(S(=O)(=O)N2CCCC3(CC=CNC3=O)C2)cn1` (stereo unspecified), for which the INHIBITION came out at 28.5%.

Turning to `CN1CCC(N[C@@H]2CO[C@H](CNC(=O)Nc3ccccc3)[C@H]2O)CC1`, the INHIBITION came out at 60.1%.

Consider `CN(Cc1nc2ccsc2c(=O)[nH]1)C[C@@H]1CCCN2CCCC[C@H]12`, for which the INHIBITION is 68.4%.

For the compound `Cc1noc(C(C)N2CCN(Cc3cccc(C#N)c3)CC2)n1` (stereo unspecified), the INHIBITION amounted to 21.5%.

Turning to `COCCN1C(=O)C[C@H]2[C@H]1CCN2Cc1cccc(C#N)c1`, the INHIBITION is 33.5%.

As for `O=C(N1CCC2(CC1)[C@H](O)C[C@@H]2O)C1(c2ccccc2F)CC1`, the INHIBITION turned out to be 25.9%.

For the compound `O=C(NC[C@]1(O)CN(Cc2ncccc2F)C[C@H]1O)c1cc[nH]n1`, the INHIBITION is listed as 40.4%.

Take `O=C(Cc1ccccc1Cl)Nc1cnn(C2CCOC2)c1` (stereo unspecified): the INHIBITION came to 51.8%.

In the case of `CCSc1ncc(CN2CCN(c3ccc(C#N)cc3)C(=O)C2)cn1`, the INHIBITION is 3.73%.

For the compound `COC(=O)c1sc2cccc(F)c2c1CNC(=O)C1CCCO1` (stereo unspecified), the INHIBITION is -1.37%.

On to `CNC(=O)[C@@H]1C[C@H]2CN(Cc3ccco3)C[C@H]2N1C`, for which the INHIBITION is -5.1%.

With `Cc1nc(C(=O)N2CCN(S(=O)(=O)N(C)C)CC2)c(-c2ccccc2)s1`, the INHIBITION is recorded as 36.6%.

Regarding `CCNC(=O)[C@@H]1C[C@H](NC(=O)c2ccc(C)s2)CN1Cc1ccc(C)o1`, the INHIBITION worked out at 68.9%.

As to `Cc1ccc(CCNc2ncnc3sc4c(c23)CCNC4)o1`, the INHIBITION came out at -158%.

On to `Cc1cc(NC(=O)C(C)Nc2cccc(COCc3ccco3)c2)no1` (stereo unspecified), for which the INHIBITION is reported as 11.1%.

On to `COc1ccc(CN2CCc3nc(C4CCCCN4C)ncc3C2)cc1` (stereo unspecified), for which the INHIBITION was 42.6%.

In the case of `O=c1c2cccnc2ccn1Cc1nccn1C1CC1`, the INHIBITION was found to be 14.9%.

Regarding `O=C(Nc1ccccc1N1CCOC1=O)N1CCSCC1`, the INHIBITION was 52.2%.

Consider `O=C(C1CCCCO1)N1CCc2ncnc(NCCO)c2CC1` (stereo unspecified), for which the INHIBITION was 25.8%.

Turning to `COc1ccc(N2CCN(C(=O)OC(C)(C)C)C(C(=O)O)C2)cc1` (stereo unspecified), the INHIBITION stood at 2.55%.

For the compound `CCn1cc(-c2cncn2CCc2ccc3c(c2)OCCO3)cn1`, the INHIBITION stood at 16.5%.

Consider `CCn1cnnc1CNC(=O)c1ccc(Cl)cc1F`, for which the INHIBITION is on record as 36.2%.

As for `Cc1ncnc2c1CCN(CC(=O)N(C)C)CC2`, the INHIBITION came out at 53%.

As to `Cc1cncc(NC(=O)c2ccc(CN3CC[C@H](O)C3)cc2)c1`, the INHIBITION worked out at 87.5%.

Consider `CC(C)C(=O)N1CCCC1C(=O)Nc1cc(C(F)(F)F)ccc1F` (stereo unspecified), for which the INHIBITION was 20.6%.

Turning to `COCC(=O)N1C[C@@H](OCc2ccncc2)[C@@H]2OCCC[C@@H]21`, the INHIBITION is reported as 35.8%.

In the case of `O=C(c1cc(F)ccc1Br)N1CCN(C(=O)C2CC2)CC1`, the INHIBITION turned out to be 12.9%.
